# Measurements taken from PubChem BioAssay (Tox21).
# Unmarked numbers belong to inactive results. Results filed as inconclusive are left out. Entries that show only a call come without a potency. Active and inactive are the calls of the source. Calls follow the shape of the dose curve; as a rule, active = well fitted curve in the direction sought with a large enough effect in the repeat runs; inconclusive = weak or mixed curves; inactive = no such curve, though single readings can be large; an effect the other way counts as inactive or inconclusive.
# How the values were obtained:
# [1] = Human pregnane X receptor (PXR) small molecule agonists, qHTS cell viability counter screen (AID 1346977); also: nearly all actives have a fitted effect of over 50% in size; also: potency is read from the fitted curve at half-maximal effect
# Outline: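 Cytotoxicity counter screen run in the same wells as the PXR luciferase assay, using PXR-Luc HepG2 cells in charcoal-stripped serum medium. Viability: CellTiter-Fluor fluorescence after 24hr compound treatment.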
# [2] = Caspase-3/7 induction in HepG2 cells by small molecules, qHTS assay (AID 1346978); also: nearly all actives have a fitted effect of over 15% in size
# Outline: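 Wild-type HepG2 cells (2,000/well) were settled 5 h at 37 C, 5% CO2, then exposed to compounds in DMSO for 17 h. Caspase-3/7 activity was read by luminescence 30 min after adding Caspase-Glo 3/7 reagent at room temperature.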
# [3] = Caspase-3/7 induction in CHO-K1 cells by small molecules, qHTS cell viability counter screen (AID 1346979); also: nearly all actives have a fitted effect of over 35% in size; also: potency is read from the fitted curve at half-maximal effect
# Outline: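 Cytotoxicity counter screen run in parallel with the caspase-3/7 assay: CHO-K1 cells, 16hr compound treatment at 37C, then CellTiter-Fluor for 1hr before fluorescence reading.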
# [4] = Caspase-3/7 induction in CHO-K1 cells by small molecules, qHTS assay (AID 1346980); also: nearly all actives have a fitted effect of over 15% in size
# Outline: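 Wild-type cells were seeded at 1,500 per well and settled 5 hr at 37 C, 5% CO2, then exposed to DMSO-dissolved compounds for 17 hr. Caspase-Glo 3/7 reagent was added, and luminescence was read after 30min at room temperature.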
# [5] = Caspase-3/7 induction in HepG2 cells by small molecules, qHTS cell viability counter screen (AID 1346981); also: nearly all actives have a fitted effect of over 30% in size; also: potency is read from the fitted curve at half-maximal effect; as to activity change, negative = cytotoxicity: series mostly up to about 92 µM
# Outline: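 Cell viability is measured as a cytotoxicity counter screen alongside the Caspase-Glo 3/7 readout in identical wells. Wild-type HepG2 cells are treated with test compounds for 16 hr at 37 C before CellTiter-Fluor addition and a 1-hr incubation.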
# [6] = molecular target: Nuclear receptor subfamily 1 group I member 2 (Homo sapiens) (UniProt O75469); assay: Human pregnane X receptor (PXR) small molecule agonists, qHTS assay (AID 1346982); also: nearly all actives have a fitted effect of over 35% in size; also: potency is read from the fitted curve at half-maximal effect
# Sequence of Nuclear receptor subfamily 1 group I member 2 (Homo sapiens) (O75469 whole entry, looked up): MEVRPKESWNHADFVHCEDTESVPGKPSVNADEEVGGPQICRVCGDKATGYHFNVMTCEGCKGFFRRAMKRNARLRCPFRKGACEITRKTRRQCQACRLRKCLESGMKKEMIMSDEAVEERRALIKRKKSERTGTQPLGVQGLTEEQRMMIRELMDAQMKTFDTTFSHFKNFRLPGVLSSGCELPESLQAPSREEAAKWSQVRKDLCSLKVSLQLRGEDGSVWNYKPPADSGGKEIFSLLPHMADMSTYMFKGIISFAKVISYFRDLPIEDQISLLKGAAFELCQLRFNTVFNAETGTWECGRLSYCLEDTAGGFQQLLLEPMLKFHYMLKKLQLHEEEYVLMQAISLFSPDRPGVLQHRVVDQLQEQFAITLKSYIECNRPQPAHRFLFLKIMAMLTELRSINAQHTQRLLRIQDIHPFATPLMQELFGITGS
# Outline: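 Cells: HepG2 stably carrying PXR-Luc. Medium held 5% charcoal-stripped FBS. Compounds in DMSO added after 5 hr plating, incubated 24 hr, then luminescence quantified with ONE-Glo.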
# [7] = molecular target: Cytochrome P450 2D6 (Homo sapiens) (UniProt P10635); assay: Cytochrome P450 Family 2 Subfamily D Member 6 (CYP2D6) small molecule antagonists: luciferase reporter qHTS assay (AID 1671196); also: nearly all actives have a fitted effect of over 50% in size; also: potency is read from the fitted curve at half-maximal effect
# Sequence of Cytochrome P450 2D6 (Homo sapiens) (P10635 whole entry, looked up): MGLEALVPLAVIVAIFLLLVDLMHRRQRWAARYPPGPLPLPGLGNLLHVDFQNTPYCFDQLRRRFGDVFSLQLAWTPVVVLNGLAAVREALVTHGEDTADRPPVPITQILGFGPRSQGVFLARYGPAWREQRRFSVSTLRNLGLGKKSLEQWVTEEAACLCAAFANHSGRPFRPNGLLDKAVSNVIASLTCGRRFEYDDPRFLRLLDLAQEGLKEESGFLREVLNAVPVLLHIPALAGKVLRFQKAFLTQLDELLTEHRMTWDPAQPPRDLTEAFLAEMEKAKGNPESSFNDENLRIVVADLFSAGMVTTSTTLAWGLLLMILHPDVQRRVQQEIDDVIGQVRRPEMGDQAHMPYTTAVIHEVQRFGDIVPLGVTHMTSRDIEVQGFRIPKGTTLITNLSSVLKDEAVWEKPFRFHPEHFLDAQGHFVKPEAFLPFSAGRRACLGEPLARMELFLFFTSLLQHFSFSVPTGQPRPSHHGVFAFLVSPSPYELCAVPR
# Outline: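 Enzyme and proluciferin substrate were first combined with test chemical for 10 min at room temperature. Adding NADPH regeneration solution started a 1 h reaction, stopped with luciferin detection reagent and read by luminescence 20 min later.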
# [8] = molecular target: Nuclear receptor subfamily 1 group I member 2 (Rattus norvegicus) (UniProt Q9R1A7); assay: Rat pregnane X receptor (rPXR) activation by small molecules, qHTS assay (AID 1346983); details: rPXR luciferase reporter cells, One-Glo luminescence, 24 h; max activation: active compounds read high; also: nearly all actives have a fitted effect of over 20% in size
# Sequence of Nuclear receptor subfamily 1 group I member 2 (Rattus norvegicus) (Q9R1A7 whole entry, looked up): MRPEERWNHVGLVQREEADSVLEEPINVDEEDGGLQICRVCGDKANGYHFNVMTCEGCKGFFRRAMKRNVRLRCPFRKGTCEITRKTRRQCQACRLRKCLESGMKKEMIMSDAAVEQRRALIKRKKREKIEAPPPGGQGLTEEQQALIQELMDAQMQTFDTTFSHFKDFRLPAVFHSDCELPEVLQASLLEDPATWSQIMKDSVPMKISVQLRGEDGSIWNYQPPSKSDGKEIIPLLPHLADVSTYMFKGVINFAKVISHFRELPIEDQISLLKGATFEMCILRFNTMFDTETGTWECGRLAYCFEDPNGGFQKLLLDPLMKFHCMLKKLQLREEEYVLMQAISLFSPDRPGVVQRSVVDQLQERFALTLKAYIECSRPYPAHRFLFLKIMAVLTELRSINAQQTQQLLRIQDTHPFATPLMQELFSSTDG
# Outline: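 Cell-based rPXR luciferase reporter assay, 2,000 cells per well, rested 5hr at 37 C before compound addition in DMSO, then 24 hr at 37 C. One-Glo reagent was added and luminescence read after 30 min at room temperature.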
# [9] = molecular target: Nuclear receptor subfamily 1 group I member 2 (Homo sapiens) (UniProt O75469); assay: CYP3A4 induction through human pregnane X receptor (PXR) by small molecules, qHTS assay (AID 1346984); also: nearly all actives have a fitted effect of over 40% in size; also: potency is read from the fitted curve at half-maximal effect
# Outline: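 Quantitative HTS in DPX-2 cells, i.e. HepG2 transfected with PXR response element and CYP3A4-promoter luciferase. Compounds in DMSO incubated 24hr at 37C; then P450-Glo CYP3A4 substrate, 3uM final, 3hr; One-Glo luminescence.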
# [10] = molecular target: Nuclear receptor subfamily 1 group I member 2 (Homo sapiens) (UniProt O75469); assay: Human pregnane X receptor (PXR) activation by small molecules, qHTS assay (AID 1346985); also: nearly all actives have a fitted effect of over 40% in size
# Outline: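 DPX-2 cells (HepG2 co-transfected with a PXR response element and a CYP3A4-promoter luciferase construct) were seeded at 2,000 per well, rested 5 hr at 37C, then exposed to DMSO-dissolved compounds for 24 hr. Activation was read as luciferase luminescence.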
smiles,measurement,setting,value
C=CCCC=C,Potency,[1],inactive
same,Potency,[2],inactive
same,Potency,[3],inactive
same,outcome,[4],inactive
same,Potency,[5],inactive
same,Potency,[6],inactive
same,Potency,[7],inactive
CCCCCCCCCCCCCCCCOP(=O)([O-])OCC[N+](C)(C)C,Potency,[1],inactive
same,Potency,[2],inactive
same,Potency,[3],inactive
same,outcome,[4],inactive
same,Potency,[5],inactive
same,Potency,[6],inactive
same,max activation,[8],0.239%
same,Potency,[9],inactive
CCCCC1CCC(=O)O1 (configuration not stated),Potency,[1],inactive
same,Potency,[2],inactive
same,Potency,[3],inactive
same,outcome,[4],inactive
same,Potency,[5],inactive
same,Potency,[6],inactive
same,Potency,[7],inactive
O=C(O)C(=O)Cc1c[nH]c2ccccc12,Potency,[1],inactive
same,Potency,[2],inactive
same,Potency,[3],inactive
same,outcome,[4],inactive
same,Potency,[5],inactive
same,Potency,[6],30.6 µM (active)
same,Potency,[7],28.3 µM (active)
O=S(=O)(O)C(F)(F)F,Potency,[1],inactive
same,Potency,[2],inactive
same,Potency,[3],inactive
same,outcome,[4],inactive
same,Potency,[5],inactive
CC(=O)N(CC(O)CN(C(C)=O)c1c(I)c(C(=O)NCC(O)CO)c(I)c(C(=O)NCC(O)CO)c1I)c1c(I)c(C(=O)NCC(O)CO)c(I)c(C(=O)NCC(O)CO)c1I (configuration not stated),Potency,[1],inactive
same,Potency,[2],inactive
same,Potency,[3],inactive
same,outcome,[4],inactive
same,Potency,[5],inactive
same,Potency,[6],inactive
same,max activation,[8],-0.58%
same,Potency,[9],inactive
same,Potency,[10],inactive
same,Potency,[7],inactive
NCCC(O)(P(=O)(O)O)P(=O)(O)O,Potency,[1],inactive
same,Potency,[2],inactive
same,Potency,[3],inactive
same,outcome,[4],inactive
same,Potency,[5],inactive
same,Potency,[6],inactive
same,max activation,[8],-0.383%
same,Potency,[9],inactive
same,Potency,[7],inactive
CCCCNCCCC,Potency,[1],inactive
same,Potency,[2],inactive
same,Potency,[3],inactive
same,outcome,[4],inactive
same,Potency,[5],inactive
same,Potency,[6],inactive
C[C@]12C(=O)OC(=O)[C@H]1[C@H]1C=C[C@@H]2C1,Potency,[1],inactive
same,Potency,[2],inactive
same,Potency,[3],inactive
same,outcome,[4],inactive
same,Potency,[5],inactive
same,Potency,[6],inactive
same,Potency,[7],inactive
CC(CNC1CCCCC1)OC(=O)c1ccccc1 (configuration not stated),Potency,[1],inactive
same,Potency,[2],inactive
same,Potency,[3],inactive
same,outcome,[4],inactive
same,Potency,[5],inactive
Cc1cccc(C)c1NC(=O)CN1CCCCCC1,Potency,[1],inactive
same,Potency,[2],inactive
same,Potency,[3],inactive
same,outcome,[4],inactive
same,Potency,[5],inactive
same,Potency,[6],11.9 µM (active)
same,max activation,[8],-0.265%
same,Potency,[9],14.1 µM (active)
same,Potency,[10],inactive
same,Potency,[7],12.3 µM (active)
CCc1cc(Cl)c(OC)c(C(=O)NC[C@@H]2CCCN2CC)c1O,Potency,[1],inactive
same,Potency,[2],inactive
same,Potency,[3],inactive
same,outcome,[4],inactive
same,Potency,[5],inactive
same,Potency,[6],7.5 µM (active)
same,max activation,[8],-0.901%
same,Potency,[9],15.8 µM (active)
same,Potency,[7],0.617 µM (active)
OCCN(CCO)CCN(CCO)CCO,Potency,[1],inactive
same,Potency,[2],inactive
same,Potency,[3],inactive
same,outcome,[4],inactive
same,Potency,[5],inactive
same,Potency,[6],inactive
same,Potency,[7],inactive
CCCCCCCCc1ccc(S(=O)(=O)O)cc1,Potency,[1],inactive
same,Potency,[2],inactive
same,Potency,[3],inactive
same,outcome,[4],inactive
same,Potency,[5],inactive
same,Potency,[6],inactive
same,Potency,[7],inactive
O=C(CCCl)NCc1ccccc1,Potency,[1],inactive
same,Potency,[2],inactive
same,Potency,[3],inactive
same,outcome,[4],inactive
same,Potency,[5],inactive
same,Potency,[6],inactive
same,Potency,[7],inactive
CN(C)Cc1ccccc1,Potency,[1],inactive
same,Potency,[2],inactive
same,Potency,[3],inactive
same,outcome,[4],inactive
same,Potency,[5],inactive
same,Potency,[6],inactive
same,Potency,[7],18 µM (active)
O=C(O)c1ccccc1Nc1cc(Cl)ccc1C(=O)O,"activity change, negative = cytotoxicity",[1],7.26% [at 19 µM]
same,caspase activation,[2],0.287% [at 19 µM]
same,"activity change, negative = cytotoxicity",[3],5.08% [at 19 µM]
same,caspase-3/7 activation,[4],1.36% [at 19 µM]
same,"activity change, negative = cytotoxicity",[5],3.27% [at 19 µM]
same,activation,[6],5.75% [at 19 µM]
same,Potency,[7],1.51 µM (active)
CC(=O)O[C@H]1CC[C@@]2(C)C(=CC[C@@H]3[C@@H]2CC[C@]2(C)C(C(C)=O)=CC[C@@H]32)C1,Potency,[1],inactive
same,Potency,[2],inactive
same,Potency,[3],inactive
same,outcome,[4],inactive
same,Potency,[5],inactive
same,Potency,[6],inactive
same,Potency,[7],inactive
CCN(CC)C(=O)N(CC)CC,Potency,[1],inactive
same,Potency,[2],inactive
same,Potency,[3],inactive
same,outcome,[4],inactive
same,Potency,[5],inactive
same,Potency,[6],inactive
same,Potency,[7],inactive
CC(C)c1ccccc1,Potency,[1],inactive
same,Potency,[2],inactive
same,Potency,[3],inactive
same,outcome,[4],inactive
same,Potency,[5],inactive
same,Potency,[6],inactive
same,Potency,[7],inactive
NNS(=O)(=O)c1ccc(Oc2ccc(S(=O)(=O)NN)cc2)cc1,Potency,[1],inactive
same,Potency,[2],inactive
same,Potency,[3],inactive
same,outcome,[4],inactive
same,Potency,[5],inactive
same,Potency,[7],inactive
CC(C)OC(C)C,Potency,[1],inactive
same,Potency,[2],inactive
same,Potency,[3],inactive
same,outcome,[4],inactive
same,Potency,[5],inactive
same,Potency,[6],inactive
same,Potency,[7],inactive
CN1[C@@H]2CC[C@H]1CC(OC(=O)c1c[nH]c3ccccc13)C2 (some centres not stated),Potency,[1],inactive
same,Potency,[2],inactive
same,Potency,[3],inactive
same,outcome,[4],inactive
same,Potency,[5],inactive
same,Potency,[6],inactive
same,Potency,[7],15.5 µM (active)
C[C@@H](N)C(=O)O,Potency,[1],inactive
same,Potency,[2],inactive
same,Potency,[3],inactive
same,outcome,[4],inactive
same,Potency,[5],inactive
same,max activation,[8],-2.77%
same,Potency,[9],inactive
same,Potency,[7],inactive
CCCCCCCCCC/C=C/C#N,Potency,[1],inactive
same,Potency,[2],inactive
same,Potency,[3],inactive
same,outcome,[4],inactive
same,Potency,[5],inactive
same,Potency,[6],inactive
same,Potency,[7],inactive
O=C(C(Cl)Cl)N1CCOC12CCCCC2,Potency,[1],61.1 µM (active)
same,Potency,[2],inactive
same,Potency,[3],61.1 µM (active)
same,outcome,[4],inactive
same,Potency,[5],61.1 µM (active)
same,Potency,[6],34.4 µM (active)
same,Potency,[7],inactive
CCCCCCn1c(=O)c2c(ncn2C)n(C)c1=O,Potency,[1],inactive
same,Potency,[2],inactive
same,Potency,[3],inactive
same,outcome,[4],inactive
same,Potency,[5],inactive
same,Potency,[6],inactive
same,Potency,[7],inactive
CCOC(=O)c1cc(=O)c2c(OCC(COc3cccc4oc(C(=O)OCC)cc(=O)c34)OC(=O)[C@@H](N)CCCCN)cccc2o1,Potency,[1],inactive
same,Potency,[2],inactive
same,Potency,[3],inactive
same,outcome,[4],inactive
same,Potency,[5],inactive
same,Potency,[6],inactive
same,Potency,[7],inactive
